Source: PubChem BioAssay AID588342 (National Center for Advancing Translational Sciences (NCATS), 2011)
In all, about 360,000 compounds went through this assay and about 25,000 (6.9%) were called active. About 9% were inconclusive and are not listed. This is one part of a sample in which actives are shown more often than they occur. The call rests on the fitted dose curve; in most records, active means well fitted inhibition curve with a large enough effect; inconclusive means small, poorly fitted or top-dose-only effect; inactive means flat fitted curve, though single readings scatter.

target: Luciferin 4-monooxygenase (Photinus pyralis) (UniProt P08659); test: qHTS profiling assay for firefly luciferase inhibitor/activator using purifed enzyme and Km concentrations of substrates (counterscreen for miR-21 project); conditions: purified FLuc, luminescence inhibition; series mostly up to 57.5 µM; activity change, negative = inhibition: at the top concentration; further: nearly all actives have a fitted effect of over 55% in size;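 on activity change, negative = inhibition: plate controls were vehicle for no effect and reference inhibitor for full effect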
Sequence (P08659 whole entry, looked up): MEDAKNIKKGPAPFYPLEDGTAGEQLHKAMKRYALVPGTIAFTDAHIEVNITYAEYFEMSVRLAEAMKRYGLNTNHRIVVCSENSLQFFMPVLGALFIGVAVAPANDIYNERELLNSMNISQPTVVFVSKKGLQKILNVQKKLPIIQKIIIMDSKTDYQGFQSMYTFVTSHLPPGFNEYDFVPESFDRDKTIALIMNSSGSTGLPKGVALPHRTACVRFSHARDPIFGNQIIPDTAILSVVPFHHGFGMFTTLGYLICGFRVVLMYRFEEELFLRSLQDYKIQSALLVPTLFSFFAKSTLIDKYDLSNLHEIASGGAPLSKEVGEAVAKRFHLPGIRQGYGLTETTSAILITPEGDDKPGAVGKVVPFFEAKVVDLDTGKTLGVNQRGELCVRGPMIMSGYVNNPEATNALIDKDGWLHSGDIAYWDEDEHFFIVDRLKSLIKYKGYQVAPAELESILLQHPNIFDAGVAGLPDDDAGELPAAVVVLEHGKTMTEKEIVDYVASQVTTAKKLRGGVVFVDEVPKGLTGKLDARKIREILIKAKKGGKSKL
Outline: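 Purified P. pyralis luciferase, 10 nM final, with Km-level 10 uM D-luciferin and 10 uM ATP in 50 mM Tris acetate pH 7.5, 10 mM Mg acetate, 0.01% Tween-20, 0.05% BSA; 6-point qHTS titration about 60 µM downward; luminescence read.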
Potency means the concentration at half of the fitted maximal effect.

Row | Compound | activity change, negative = inhibition | Potency
1 | COc1ccc(C2=NC3(CCCCC3)N(CC(=O)Nc3ccc(C(C)C)cc3)C2=O)cc1 | 3.81% (inactive) | –
2 | S=C(Nc1ccc2c(c1)OCO2)N1CCCC1 | -19.1% (inactive) | –
3 | COc1ccccc1-c1noc(CSc2nnc(-c3ccccc3)n2-c2ccc(C)c(C)c2)n1 | -0.724% (inactive) | –
4 | CCSc1nnc(-c2cc3c(s2)-c2ccccc2CC3)o1 | – | 10.7 µM (active)
5 | O=C(Nc1ccncc1)c1c(F)cccc1F | -3.22% (inactive) | –
6 | CN(C)CCCn1c(-c2ccc(Cl)cc2)csc1=Nc1ccccc1 | 1.01% (inactive) | –
7 | Cn1nnnc1SCC(=O)N1CCN(Cc2ccccc2)CC1 | 6.53% (inactive) | –
8 | CC1CN/C(=C\C(=O)c2ccc(Br)cc2)C(=O)N1 (stereo unspecified) | – | 1.9 µM (active)
9 | CCC1C/C(=C/c2cccs2)C(=O)/C(=C/c2cccs2)C1 (stereo unspecified) | -0.238% (inactive) | –
10 | CC(=O)Nc1ccc(NC(=O)[C@@H](NC(=O)c2cccc(C)c2)C(C)C)cc1 | 0.122% (inactive) | –
11 | COC(=O)C(C)Oc1ccc2c(c1)O/C(=C\c1cccc(Br)c1)C2=O (stereo unspecified) | -19.3% (inactive) | –
12 | CCn1cc(C(=O)N(C)Cc2ccccc2)c(=O)c2cc(S(=O)(=O)N3CCCCCC3)ccc21 | 1.79% (inactive) | –
13 | CCCCOC(=O)/C(C#N)=C/c1ccc(-c2cccc(C(F)(F)F)c2)o1 | 3.51% (inactive) | –
14 | CCc1ccccc1N1C(=O)CN(S(=O)(=O)CC)CC1(C)C(=O)NC1CCCCC1 (stereo unspecified) | -5.08% (inactive) | –
15 | O=C(COC(=O)c1cccs1)NCc1cccs1 | -19.2% (inactive) | –
16 | COCCCNc1nc2c(-c3cccc(C)c3)nnn2c2ccc(Cl)cc12 | -15.6% (inactive) | –
17 | Cc1cc(NC(=O)c2ccccc2C)no1 | – | 15.1 µM (active)
18 | CC1=NN(Cc2ccccc2)C(=O)/C1=C/c1ccc(N(C)C)cc1 | – | 6.75 µM (active)
19 | CCOC(=O)c1c(-c2ccc(-c3ccccc3)cc2)csc1NC(=O)CCC(=O)O | 0.422% (inactive) | –
20 | O=C(CCCn1c(=O)c2cccn2c2cccnc21)NCc1ccc(F)cc1 | 7.61% (inactive) | –
21 | c1csc(-c2nnc(COc3ncnc4sccc34)o2)c1 | 4% (inactive) | –
22 | O=C(Nc1nc2ccc(F)cc2s1)c1nc(SCc2ccccc2F)ncc1Cl | 0.507% (inactive) | –
23 | Cc1cc(Nc2ccccc2)n(CCC#N)n1 | 5.51% (inactive) | –
24 | O=[N+]([O-])c1ccc(N/N=C/c2ccccc2)cc1 | – | 19 µM (active)
25 | CSc1oc(-c2cccs2)nc1S(=O)(=O)c1ccc(Br)cc1 | -9.22% (inactive) | –
26 | Cc1cccc(N2CCN(C(=O)c3ccc4c(c3)CCN4S(=O)(=O)c3ccccc3)CC2)c1C | -1.27% (inactive) | –

Row | Compound | activity change, negative = inhibition | Potency
27 | COc1ccc(-c2cc(C(=O)N(C)Cc3ccccc3)c3ccccc3n2)cc1 | – | 10.7 µM (active)
28 | Cc1c(C(=O)NC2CCCCC2)oc2ccccc12 | – | 15.1 µM (active)
29 | COc1ccc(CNC(=O)C2=Cc3cccc(OC)c3OC2)cc1OC | 0.464% (inactive) | –
30 | CC(C)c1ccc(NC(=O)c2ccc3c(O)c(S(=O)(=O)c4ccccc4)c(=O)[nH]c3c2)cc1 | – | 1.51 µM (active)
31 | CCCCn1c(=N)c(S(=O)(=O)c2ccccc2)cc2c(=O)n3cccc(C)c3nc21 | 2.9% (inactive) | –
32 | O=C(Cn1c(COc2ccccc2)nc2ccccc21)Nc1cc(Cl)c(Cl)cc1Cl | 0.398% (inactive) | –
33 | O=C(NNC(=O)c1ccco1)Nc1ccccc1 | 0.191% (inactive) | –
34 | CC(C)(COC(=O)Nc1ccccc1)COC(=O)Nc1ccccc1 | -14.3% (inactive) | –
35 | COc1ccccc1NC(=O)/C=C/C(N)=O | -2.13% (inactive) | –
36 | CCc1ccc(NC(=O)Nc2ccncc2)cc1 | – | 9.53 µM (active)
37 | COc1ccc(CC(=O)Nc2nnc3n2CCS3)cc1OC | -3.34% (inactive) | –
38 | CN1CCN(S(=O)(=O)c2cccc(C(=O)Nc3sccc3C#N)c2)CC1 | -0.762% (inactive) | –
39 | CCn1cc(C(=O)NCc2ccc(OC)cc2OC)c(=O)c2ccc(C)nc21 | 0.405% (inactive) | –
40 | CCOC(=O)Cc1csc(NC(=O)Nc2ccccc2)n1 | – | 12 µM (active)
41 | CN(CC(=O)Nc1ccc(OC(F)(F)F)cc1)C(=O)C1CCC1 | -4% (inactive) | –
42 | CCOC(=O)c1nn(-c2cccc(C)c2)cc1C(=O)c1ccccc1 | – | 9.53 µM (active)
43 | COc1ccc(-c2nc3nc(C)cc(C)n3c2Nc2c(C)cccc2C)cc1 | 4.68% (inactive) | –
44 | CCOCCCNC(=O)c1c(NC(=O)Cc2coc3ccc(C)cc23)sc2c1CCC2 | -9.67% (inactive) | –
45 | O=C1C2N=NN(CC(=O)N3N=C(c4cccc5ccccc45)CC3c3ccccc3)C2C(=O)N1c1ccccc1 (stereo unspecified) | 5.45% (inactive) | –
46 | CC(=O)N(C)c1ccc(NC(=O)Nc2cccc3ccccc23)cc1 | – | 8.49 µM (active)
47 | CC(=O)NC(CC(=O)Nc1nc(-c2ccccc2)c(C(C)=O)s1)c1ccccc1 (stereo unspecified) | 3.71% (inactive) | –
48 | N#Cc1ccc(CN2CCN(CC(=O)Nc3ccccc3C(=O)NC3CC3)CC2)cc1 | 0.877% (inactive) | –
49 | O=C(NCc1ccccn1)c1cc2ccccc2oc1=O | – | 13.5 µM (active)
50 | O=C(CCc1ccccc1Cl)Nc1ccc(S(=O)(=O)Nc2nccs2)cc1 | 0.725% (inactive) | –
51 | COc1c(O)cc2oc(-c3ccc(O)c(O)c3)cc(=O)c2c1O | – | 19 µM (active)
52 | Cc1cc(C(=O)OCC(=O)Nc2ccccc2Cl)c(C)o1 | -19.8% (inactive) | –

Row | Compound | activity change, negative = inhibition | Potency
53 | COc1ccccc1C(=O)NC(CCSC)C(=O)NNC(=O)c1csc(N2CCOCC2)n1 (stereo unspecified) | 2.94% (inactive) | –
54 | Cc1cc(C)cc(NC(=O)CCS(=O)(=O)c2cc3c4c(c2)CCN4C(=O)CC3)c1 | -1.85% (inactive) | –
55 | CCOC(=O)c1nnn(CC(=O)NC(=O)Nc2ccccc2F)c1C(=O)OCC | -6.37% (inactive) | –
56 | O=[N+]([O-])c1ccc2oc(-c3cccc(O)c3)nc2c1 | – | 2.13 µM (active)
57 | O=S(=O)(Cc1nnnn1-c1ccc(Br)cc1)c1ccc(F)cc1 | -2.88% (inactive) | –
58 | CCC(C)N(C)C1CCN(C(=S)Nc2ccc(OC)cc2)CC1 (stereo unspecified) | -4.4% (inactive) | –
59 | CCn1c(C(=O)Nc2cc(Cl)ccc2C)cc2sc(Cl)cc21 | 14.4% (inactive) | –
60 | Cc1nnsc1C(=O)N/N=C/c1cccc(C(F)(F)F)c1 | -2.3% (inactive) | –
61 | Cc1c(C(=O)NCCCc2ccccc2)cccc1[N+](=O)[O-] | 3.72% (inactive) | –
62 | Cc1nnc(SCC(=O)NCc2ccccc2Cl)c2nn(-c3ccccc3)c(C)c12 | -15.3% (inactive) | –
63 | Cc1cccc(-n2ncc(C(=O)N3CCc4ccccc4C3)c2C2CCN(C(=O)OC(C)(C)C)CC2)c1 | -6.87% (inactive) | –
64 | O=C(Nc1ccncc1)c1ccc(Cl)c([N+](=O)[O-])c1 | -2.44% (inactive) | –
65 | Cc1c2cnn(-c3ccccc3)c(=O)c2c(C)n1C(C)C(=O)Nc1ccc(Br)cc1F (stereo unspecified) | -16.5% (inactive) | –
66 | COc1ccc2c(c1OC)C(=O)OC2Nc1nc(-c2ccccc2)cs1 (stereo unspecified) | 0.505% (inactive) | –
67 | COC(=O)Cc1cc(=O)n(-c2nc3ccccc3s2)[nH]1 | – | 16.9 µM (active)
68 | CCOc1ccc(NC(=O)c2cnn(-c3ccccc3)c2-n2cccc2)cc1 | -19.4% (inactive) | –
69 | O=C(CSc1ccccc1)Nc1ccc(C(=O)Nc2cccc(O)c2)cc1 | -19.6% (inactive) | –
70 | COc1cccc(CNCCSc2nnnn2C)c1OCc1ccccc1Cl | 2.21% (inactive) | –
71 | Nc1c(C(=O)OCC(=O)Nc2ccc(OC(F)F)cc2)[nH]c(=O)[nH]c1=O | -1.54% (inactive) | –
72 | CS(=O)(=O)c1ccccc1C(=O)Nc1ccc2sccc2c1 | 1.48% (inactive) | –
73 | COC(=O)c1c(C)[nH]c(C(=O)NCCc2ccc(S(N)(=O)=O)cc2)c1C | -1.64% (inactive) | –
74 | O=C(/C=C/c1ccc(Cl)cc1Cl)NCc1ccco1 | – | 7.57 µM (active)
75 | COc1ccc(OC)c(-n2nnc3c(sc4nc(C)c(Br)c(C)c43)c2=O)c1 | -16.1% (inactive) | –
76 | COc1cccc(CNC(=O)COC(=O)CN2C(=O)NC3(CCCCC3C)C2=O)c1 (stereo unspecified) | -1.62% (inactive) | –
